Source: the supplement of paper PMC6288085
Counter-ions that a name gives are not always drawn. ± gives the uncertainty stated by the source.

The compounds below were run on Caenorhabditis elegans N2 (assay: food intake (mean delta OD600 / animal over 72 h) with 50 uM loxapine co-treatment (OD600 units per animal); higher = more food eaten (less suppression of loxapine-induced hyperphagia)). Details: first compound 33 µM, loxapine concentration 50 µM.
Description: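 C. elegans N2 adults (FUDR-sterilised, day 1) in 96-well plates fed gamma-irradiated bacteria. Each library drug (MedChemExpress FDA-approved library) at 33 uM was combined with loxapine at 50 uM. Food intake was measured as bacterial clearance: the change in OD600 from day 1 to 72 h, normalised per animal (mean over 14-21 wells of about 10-12 worms). Drugs flagged for bacterial lysis or sickness were excluded by the authors.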
`CC(C)NCC(O)COc1ccc(CCOCC2CC2)cc1` (stereo not given) [betaxolol (hydrochloride)] + CN1CCN(C2=Nc3ccccc3Oc3ccc(Cl)cc32)CC1 [loxapine] gave a food intake of 0.025 ± 0.003.
In the case of `Nc1nccs1` [aminothiazole] + CN1CCN(C2=Nc3ccccc3Oc3ccc(Cl)cc32)CC1 [loxapine], the food intake is reported as 0.0243 ± 0.0035.
`COc1ccc(C(=O)NCc2ccc(OCCN(C)C)cc2)cc1OC` [itopride (hydrochloride)] + CN1CCN(C2=Nc3ccccc3Oc3ccc(Cl)cc32)CC1 [loxapine] gave a food intake of 0.0294 ± 0.033.
`Nc1ccc(O)c(C(=O)O)c1` [5-Aminosalicylic acid] + CN1CCN(C2=Nc3ccccc3Oc3ccc(Cl)cc32)CC1 [loxapine] showed a food intake of 0.0212 ± 0.0048.
`[F-].[Na+]` [sodium fluoride] + CN1CCN(C2=Nc3ccccc3Oc3ccc(Cl)cc32)CC1 [loxapine] showed a food intake of 0.0241 ± 0.0018.
Compound `Cc1cc(C)cc(OCC2CNC(=O)O2)c1` (stereo not given) [metaxalone] + CN1CCN(C2=Nc3ccccc3Oc3ccc(Cl)cc32)CC1 [loxapine] has a food intake of 0.0236 ± 0.003.
With `O=c1[nH]c(=O)n([C@H]2C[C@H](O)[C@@H](CO)O2)cc1I` [idoxuridine] + CN1CCN(C2=Nc3ccccc3Oc3ccc(Cl)cc32)CC1 [loxapine] the food intake was 0.0176 ± 0.0026.
Compound `CN(Cc1cnc2nc(N)nc(N)c2n1)c1ccc(C(=O)N[C@@H](CCC(=O)O)C(=O)O)cc1` [methotrexate] + CN1CCN(C2=Nc3ccccc3Oc3ccc(Cl)cc32)CC1 [loxapine] has a food intake of 0.0222 ± 0.0022.
`CC1(C)[C@H](C(=O)O)N2C(=O)C[C@H]2S1(=O)=O` [sulbactam] + CN1CCN(C2=Nc3ccccc3Oc3ccc(Cl)cc32)CC1 [loxapine] gave a food intake of 0.0225 ± 0.0027.
With `CN1C2=CC(=O)/C(=N\NC(N)=O)C=C2CC1S(=O)(=O)O` (stereo not given) [carbazochrome (sodium sulfonate)] + CN1CCN(C2=Nc3ccccc3Oc3ccc(Cl)cc32)CC1 [loxapine] the food intake was 0.0296 ± 0.0057.
`CN1CCC[C@H]1c1cccnc1` [L-nicotine] + CN1CCN(C2=Nc3ccccc3Oc3ccc(Cl)cc32)CC1 [loxapine] was tested, and the food intake was 0.0212 ± 0.0058.
For `CN(CCOc1ccc(CC2SC(=O)NC2=O)cc1)c1ccccn1` (stereo not given) [rosiglitazone (maleate)] + CN1CCN(C2=Nc3ccccc3Oc3ccc(Cl)cc32)CC1 [loxapine], the food intake was 0.0207 ± 0.002.
For `Cc1ncc([N+](=O)[O-])n1CC(C)O` (stereo not given) [secnidazole] + CN1CCN(C2=Nc3ccccc3Oc3ccc(Cl)cc32)CC1 [loxapine], the food intake was 0.0205 ± 0.0035.
`O=P(O)(O)C(O)(Cn1ccnc1)P(=O)(O)O` [Zoledronic acid (monohydrate)] + CN1CCN(C2=Nc3ccccc3Oc3ccc(Cl)cc32)CC1 [loxapine] was tested, and the food intake was 0.0237 ± 0.003.
`CCc1ccc(CCOc2ccc(CC3SC(=O)NC3=O)cc2)nc1` (stereo not given) [pioglitazone (hydrochloride)] + CN1CCN(C2=Nc3ccccc3Oc3ccc(Cl)cc32)CC1 [loxapine] was tested, and the food intake was 0.0215 ± 0.0041.
With `Nc1nnc(-c2cccc(Cl)c2Cl)c(N)n1` [lamotrigine] + CN1CCN(C2=Nc3ccccc3Oc3ccc(Cl)cc32)CC1 [loxapine] the food intake was 0.0237 ± 0.008.
`CN1C(C(=O)Nc2ccccn2)=C(O)c2ccccc2S1(=O)=O` [piroxicam] + CN1CCN(C2=Nc3ccccc3Oc3ccc(Cl)cc32)CC1 [loxapine] was tested, and the food intake was 0.0225 ± 0.0032.
Compound `CC(C)Cc1ccc(C(C)C(=O)O)cc1` (stereo not given) [ibuprofen] + CN1CCN(C2=Nc3ccccc3Oc3ccc(Cl)cc32)CC1 [loxapine] has a food intake of 0.0222 ± 0.0021.
`O=NN(CCCl)C(=O)NC1CCCCC1` [Lomustine] + CN1CCN(C2=Nc3ccccc3Oc3ccc(Cl)cc32)CC1 [loxapine] showed a food intake of 0.0248 ± 0.0039.
`Clc1ccc(COC(Cn2ccnc2)c2ccc(Cl)cc2Cl)c(Cl)c1` (stereo not given) [miconazole (nitrate)] + CN1CCN(C2=Nc3ccccc3Oc3ccc(Cl)cc32)CC1 [loxapine] showed a food intake of 0.0169 ± 0.005.
With `C#C[C@]1(O)CC[C@H]2[C@@H]3CCC4=CC(=O)CC[C@@H]4[C@H]3C(=C)C[C@@]21CC` [etonogestrel] + CN1CCN(C2=Nc3ccccc3Oc3ccc(Cl)cc32)CC1 [loxapine] the food intake was 0.0244 ± 0.012.
`O=C(c1cc(Cc2n[nH]c(=O)c3ccccc23)ccc1F)N1CCN(C(=O)C2CC2)CC1` [olaparib] + CN1CCN(C2=Nc3ccccc3Oc3ccc(Cl)cc32)CC1 [loxapine] gave a food intake of 0.0205 ± 0.005.
`CC(=O)C1C(=O)C=C(C)OC1=O` (stereo not given) [dehydroacetic acid] + CN1CCN(C2=Nc3ccccc3Oc3ccc(Cl)cc32)CC1 [loxapine] gave a food intake of 0.0214 ± 0.0043.
Work on `Fc1ccc([C@@H]2CCNC[C@H]2COc2ccc3c(c2)OCO3)cc1` [paroxetine (hydrochloride)] + CN1CCN(C2=Nc3ccccc3Oc3ccc(Cl)cc32)CC1 [loxapine] yielded a food intake of 0.0221 ± 0.0043.
`NC(=O)c1cnccn1` [pyrazinamide] + CN1CCN(C2=Nc3ccccc3Oc3ccc(Cl)cc32)CC1 [loxapine] gave a food intake of 0.0222 ± 0.0034.
`CCc1c2c(nc3ccc(OC(=O)N4CCC(N5CCCCC5)CC4)cc13)-c1cc3c(c(=O)n1C2)COC(=O)[C@]3(O)CC` [Irinotecan] + CN1CCN(C2=Nc3ccccc3Oc3ccc(Cl)cc32)CC1 [loxapine] gave a food intake of 0.022 ± 0.003.
`O=C1CCc2cc(OCCCCc3nnnn3C3CCCCC3)ccc2N1` [cilostazol] + CN1CCN(C2=Nc3ccccc3Oc3ccc(Cl)cc32)CC1 [loxapine] showed a food intake of 0.0227 ± 0.0031.
For `C#C[C@]1(O)CC[C@H]2[C@@H]3CCc4cc(OC)ccc4[C@H]3CC[C@@]21C` [mestranol] + CN1CCN(C2=Nc3ccccc3Oc3ccc(Cl)cc32)CC1 [loxapine], the food intake was 0.0204 ± 0.0018.
Compound `N=C(N)c1ccc(OCCCCCOc2ccc(C(=N)N)cc2)cc1` [pentamidine (isethionate)] + CN1CCN(C2=Nc3ccccc3Oc3ccc(Cl)cc32)CC1 [loxapine] has a food intake of 0.0232 ± 0.0025.
With `CN(CCOc1ccc(CC2SC(=O)NC2=O)cc1)c1ccccn1` (stereo not given) [rosiglitazone] + CN1CCN(C2=Nc3ccccc3Oc3ccc(Cl)cc32)CC1 [loxapine] the food intake was 0.0226 ± 0.0041.
`COC(=O)Nc1nc2cc([S+]([O-])c3ccccc3)ccc2[nH]1` (stereo not given) [oxfendazole] + CN1CCN(C2=Nc3ccccc3Oc3ccc(Cl)cc32)CC1 [loxapine] gave a food intake of 0.0214 ± 0.0037.
`CC(=O)OCC(CCn1cnc2cnc(N)nc21)COC(C)=O` [famciclovir] + CN1CCN(C2=Nc3ccccc3Oc3ccc(Cl)cc32)CC1 [loxapine] showed a food intake of 0.0236 ± 0.0029.
`CCOC(=O)c1c(CSc2ccccc2)n(C)c2cc(Br)c(O)c(CN(C)C)c12` [arbidol (hydrochloride)] + CN1CCN(C2=Nc3ccccc3Oc3ccc(Cl)cc32)CC1 [loxapine] showed a food intake of 0.0227 ± 0.0057.
In the case of `CC(C)NCC(O)COc1ccc(CCOCC2CC2)cc1` (stereo not given) [betaxolol] + CN1CCN(C2=Nc3ccccc3Oc3ccc(Cl)cc32)CC1 [loxapine], the food intake is reported as 0.0265 ± 0.0022.
Compound `Cc1ccc(C)c(OCCCC(C)(C)C(=O)O)c1` [Gemfibrozil] + CN1CCN(C2=Nc3ccccc3Oc3ccc(Cl)cc32)CC1 [loxapine] has a food intake of 0.0247 ± 0.0069.
In the case of `Cc1ccc(Nc2nccc(N(C)c3ccc4c(C)n(C)nc4c3)n2)cc1S(N)(=O)=O` [pazopanib (hydrochloride)] + CN1CCN(C2=Nc3ccccc3Oc3ccc(Cl)cc32)CC1 [loxapine], the food intake is reported as 0.0206 ± 0.0053.
With `Cc1[nH]c(=O)c(C#N)cc1-c1ccncc1` [milrinone] + CN1CCN(C2=Nc3ccccc3Oc3ccc(Cl)cc32)CC1 [loxapine] the food intake was 0.0238 ± 0.0035.
Work on `c1ccc(C2CN3CCSC3=N2)cc1` (stereo not given) [tetramisole (hydrochloride)] + CN1CCN(C2=Nc3ccccc3Oc3ccc(Cl)cc32)CC1 [loxapine] yielded a food intake of 0.0209 ± 0.0029.
Compound `CC(=O)O[C@H]1CC[C@H]2[C@@H]3CCc4cc(O)ccc4[C@H]3CC[C@]12C` [b-estradiol 17-acetate] + CN1CCN(C2=Nc3ccccc3Oc3ccc(Cl)cc32)CC1 [loxapine] has a food intake of 0.0213 ± 0.0046.
`Cc1cc(C2CCCCC2)n(O)c(=O)c1` [ciclopirox] + CN1CCN(C2=Nc3ccccc3Oc3ccc(Cl)cc32)CC1 [loxapine] was tested, and the food intake was 0.0218 ± 0.0041.
